According to ChEMBL document CHEMBL3433997, “St. Jude Leishmania screening dataset” (2016):

What follows are molecules tested against Solute carrier family 2, facilitated glucose transporter member 1 (Homo sapiens) (UniProt P11166) (assay: ST_JUDE_LEISH: Cytotoxicity at 2uM final concentration against transgenic Leishmania Mexicana promastigotes LmGLUT1 that are glucose transport deficient and complemented with the human glucose transporter GLUT1. Activity is measured by DNA content using SYBR green in vitro).
Solute carrier family 2, facilitated glucose transporter member 1 (Homo sapiens), sequence (P11166 whole entry): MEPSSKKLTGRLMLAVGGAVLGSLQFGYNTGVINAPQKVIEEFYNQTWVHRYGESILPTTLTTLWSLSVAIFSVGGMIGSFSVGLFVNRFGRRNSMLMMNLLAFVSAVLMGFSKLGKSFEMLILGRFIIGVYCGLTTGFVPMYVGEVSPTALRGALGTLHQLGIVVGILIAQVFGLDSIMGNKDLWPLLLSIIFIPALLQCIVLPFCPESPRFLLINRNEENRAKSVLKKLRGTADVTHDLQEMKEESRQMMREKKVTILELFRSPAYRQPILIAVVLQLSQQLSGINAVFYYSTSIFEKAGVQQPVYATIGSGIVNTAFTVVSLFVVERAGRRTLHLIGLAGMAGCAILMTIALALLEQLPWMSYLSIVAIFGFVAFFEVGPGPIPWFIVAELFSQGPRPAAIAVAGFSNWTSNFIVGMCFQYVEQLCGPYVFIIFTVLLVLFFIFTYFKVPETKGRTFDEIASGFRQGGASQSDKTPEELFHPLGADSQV
Format: functional
In the case of `CCN(CC)CCN(Cc1ccc(-c2ccc(C(F)(F)F)cc2)cc1)C(=O)Cn1c(SCc2ccc(F)c(F)c2F)nc(=O)c2c1CCC2`, the inhibition is reported as 2.57%.
In the case of `CC(C)(C)OC(=O)Cn1cnc2cc(NC(=O)c3cc([N+](=O)[O-])cc([N+](=O)[O-])c3)ccc21`, the inhibition is reported as 3.13%.
In the case of `COc1ccc(CCNCCCCCCNCCc2ccc(-c3ccccc3)cc2)cc1OC`, the inhibition is reported as 92.8%.
Molecule `CCN(CC)CCN(Cc1ccc(-c2ccc(C(F)(F)F)cc2)cc1)C(=O)Cn1c(CCc2cccc(F)c2F)nc(=O)c2ccc(C)cc21` has an inhibition of 0.88%.
`COc1cc(/C=C/C(=O)NC2CCC(N3CCC(c4ccccc4C)CC3)CC2)cc(OC)c1` (centres undefined) gave an inhibition of -0.75%.
For `Cc1cccc2nc(-c3ccc(-c4cccc(NC(=O)Nc5ccccc5)c4)cc3)[nH]c12`, the inhibition was 9.16%.
In the case of `Cc1cccc(CNc2nc(C)cc(N[C@@H](Cc3ccccc3)C(=O)NCCc3ccccc3)n2)c1`, the inhibition is reported as 3.88%.
Molecule `Cc1cc(OCCCN2CCC(NS(=O)(=O)c3cccc(Br)c3)C2)c2ccccc2n1` (centres undefined) has an inhibition of 0.6%.
Work on `CCOC(=O)c1ccc2[nH]c(-c3ccc(C(=O)NCc4ccc(C(C)(C)C)cc4)cc3)nc2c1` yielded an inhibition of 4.63%.
`NC(=O)c1cccc(CN2Cc3ccccc3OC3(CCN(Cc4c[nH]c5cnccc45)CC3)C2)c1` showed an inhibition of 0.63%.
With `Cc1cc(=NN=Cc2ccc(Cl)cc2)c2cccc(C)c2[nH]1` the inhibition was 10.4%.
Molecule `O=C(NC1CCN(Cc2ccccc2)CC1)c1csc2nc(-c3ccc(Cl)cc3)cn12` has an inhibition of 4.09%.
For `COCc1nc(-c2ccccc2)nc(N2CCN(C(=O)NC(C)C)CC2)c1Cc1ccccc1F`, the inhibition was 8.3%.
Work on `CCCN1CCN(CCCNC(=O)c2cc3c(-c4ccc(Cl)cc4)nn(C)c3s2)CC1` yielded an inhibition of 18.3%.
